T1: RBFOX1 RRM (Homo sapiens, UniProt Q9NWB1 109-208)
T1 sequence: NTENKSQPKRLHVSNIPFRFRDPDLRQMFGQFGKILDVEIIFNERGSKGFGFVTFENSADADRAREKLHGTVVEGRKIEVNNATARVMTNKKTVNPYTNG

B1: GAGCAGA (DNA:RNA)
RNA: GGGAGACCGGAAUUCAGAUUGUCCGAGCAGAUUAAAUCCCGUCGUAGCCACCA
DNA 1: CAATCTGAATTCCGGTCTCCC
DNA 2: TGGTGGCTACGACGGGATT
B2: GAGCACG (DNA:RNA)
RNA: B1 RNA with G30C, A31G
DNA 1: CAATCTGAATTCCGGTCTCCC
DNA 2: TGGTGGCTACGACGGGATT
B3: GAGCACC (DNA:RNA)
RNA: B1 RNA with G30C, A31C
DNA 1: CAATCTGAATTCCGGTCTCCC
DNA 2: TGGTGGCTACGACGGGATT
B4: GAGCAUG (DNA:RNA)
RNA: B1 RNA with G30U, A31G
DNA 1: CAATCTGAATTCCGGTCTCCC
DNA 2: TGGTGGCTACGACGGGATT
B5: GAGCAUC (DNA:RNA)
RNA: B1 RNA with G30U, A31C
DNA 1: CAATCTGAATTCCGGTCTCCC
DNA 2: TGGTGGCTACGACGGGATT
B6: GAGAGCA (DNA:RNA)
RNA: B1 RNA with C28A, A29G, G30C
DNA 1: CAATCTGAATTCCGGTCTCCC
DNA 2: TGGTGGCTACGACGGGATT
B7: UUGCUAA (DNA:RNA)
RNA: B1 RNA with G25U, A26U, A29U, G30A
DNA 1: CAATCTGAATTCCGGTCTCCC
DNA 2: TGGTGGCTACGACGGGATT
B8: CGACAAG (DNA:RNA)
RNA: B1 RNA with G25C, A26G, G27A, G30A, A31G
DNA 1: CAATCTGAATTCCGGTCTCCC
DNA 2: TGGTGGCTACGACGGGATT
B9: CCAUGCU (DNA:RNA)
RNA: GGGAGACCGGAAUUCAGAUUGUCCCCAUGCUUUAAAUCCCGUCGUAGCCACCA
DNA 1: CAATCTGAATTCCGGTCTCCC
DNA 2: TGGTGGCTACGACGGGATT
B10: UUGCACC (DNA:RNA)
RNA: B1 RNA with G25U, A26U, G30C, A31C
DNA 1: CAATCTGAATTCCGGTCTCCC
DNA 2: TGGTGGCTACGACGGGATT
B11: AUGCAUC (DNA:RNA)
RNA: B1 RNA with G25A, A26U, G30U, A31C
DNA 1: CAATCTGAATTCCGGTCTCCC
DNA 2: TGGTGGCTACGACGGGATT
B12: AUGCAUG (DNA:RNA)
RNA: B1 RNA with G25A, A26U, G30U, A31G
DNA 1: CAATCTGAATTCCGGTCTCCC
DNA 2: TGGTGGCTACGACGGGATT
B13: UAGCACG (DNA:RNA)
RNA: B1 RNA with G25U, G30C, A31G
DNA 1: CAATCTGAATTCCGGTCTCCC
DNA 2: TGGTGGCTACGACGGGATT
B14: AUGCAUA (DNA:RNA)
RNA: B1 RNA with G25A, A26U, G30U
DNA 1: CAATCTGAATTCCGGTCTCCC
DNA 2: TGGTGGCTACGACGGGATT
B15: UUGCAGA (DNA:RNA)
RNA: B1 RNA with G25U, A26U
DNA 1: CAATCTGAATTCCGGTCTCCC
DNA 2: TGGTGGCTACGACGGGATT
B16: UUGCACG (DNA:RNA)
RNA: B1 RNA with G25U, A26U, G30C, A31G
DNA 1: CAATCTGAATTCCGGTCTCCC
DNA 2: TGGTGGCTACGACGGGATT
B17: UACCACG (DNA:RNA)
RNA: B1 RNA with G25U, G27C, G30C, A31G
DNA 1: CAATCTGAATTCCGGTCTCCC
DNA 2: TGGTGGCTACGACGGGATT
B18: UAGCACC (DNA:RNA)
RNA: B1 RNA with G25U, G30C, A31C
DNA 1: CAATCTGAATTCCGGTCTCCC
DNA 2: TGGTGGCTACGACGGGATT
B19: AUGCACG (DNA:RNA)
RNA: B1 RNA with G25A, A26U, G30C, A31G
DNA 1: CAATCTGAATTCCGGTCTCCC
DNA 2: TGGTGGCTACGACGGGATT
B20: AUCCACG (DNA:RNA)
RNA: B1 RNA with G25A, A26U, G27C, G30C, A31G
DNA 1: CAATCTGAATTCCGGTCTCCC
DNA 2: TGGTGGCTACGACGGGATT
B21: AUGCACC (DNA:RNA)
RNA: B1 RNA with G25A, A26U, G30C, A31C
DNA 1: CAATCTGAATTCCGGTCTCCC
DNA 2: TGGTGGCTACGACGGGATT
B22: GUCCCAA (DNA:RNA)
RNA: B1 RNA with A26U, G27C, A29C, G30A
DNA 1: CAATCTGAATTCCGGTCTCCC
DNA 2: TGGTGGCTACGACGGGATT
B23: CAUUACG (DNA:RNA)
RNA: B9 RNA with C26A, A27U, G29A, U31G
DNA 1: CAATCTGAATTCCGGTCTCCC
DNA 2: TGGTGGCTACGACGGGATT
B24: UCACUCG (DNA:RNA)
RNA: B9 RNA with C25U, U28C, G29U, U31G
DNA 1: CAATCTGAATTCCGGTCTCCC
DNA 2: TGGTGGCTACGACGGGATT
B25: GUGCACC (DNA:RNA)
RNA: B1 RNA with A26U, G30C, A31C
DNA 1: CAATCTGAATTCCGGTCTCCC
DNA 2: TGGTGGCTACGACGGGATT
B26: GUGCACG (DNA:RNA)
RNA: B1 RNA with A26U, G30C, A31G
DNA 1: CAATCTGAATTCCGGTCTCCC
DNA 2: TGGTGGCTACGACGGGATT
B27: ACGUGCG (DNA:RNA)
RNA: B9 RNA with C25A, A27G, U31G
DNA 1: CAATCTGAATTCCGGTCTCCC
DNA 2: TGGTGGCTACGACGGGATT
B28: AGGUCUC (DNA:RNA)
RNA: B9 RNA with C25A, C26G, A27G, G29C, C30U, U31C
DNA 1: CAATCTGAATTCCGGTCTCCC
DNA 2: TGGTGGCTACGACGGGATT

Changes are numbered by the printed parent chain; changes in the protein carry UniProt numbers. The full ranking holds about 16,000 sequences; the median of “ka relative to ugcaugu” is about 0.0091, and the highest 2% start at about 0.032. The sample holds the highest values, similar sequences and a random draw of the others, so the mix is not that of the screen.

For this experiment, the target named is T1, RBFOX1 RRM. In words: EMSA; HiTS-Eq, 1 nM pool, 10 min; buffer printed only for the single-RNA assays: 10 mM Tris pH 7.5, 150 mM NaCl, 3.4 mM EDTA, 0.001% NP-40, 30 C. The note with it: tags: His6 N-terminal (pET28a); label: 5' 32P. Summed up: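 Relative association constants, normalised to the cognate motif, were derived by comparing read counts of each RNA species with those of the control reaction. The RNA sequenced was the free fraction, separated by 8% native PAGE after a 10 min equilibration in 50 µL of 1 nM 5′-radiolabelled RNA (7 randomized nucleotides) with increasing concentrations of purified wild-type or mutant RbFox RRM.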
On to B1, for which the binding signal is 0.0147 KA relative to UGCAUGU. The same measure for B2: 0.0394 KA relative to UGCAUGU. The same measure for B3: 0.00895 KA relative to UGCAUGU; for B4: 0.713 KA relative to UGCAUGU; for B5: 0.018 KA relative to UGCAUGU. Under B6 stands 0.0187 KA relative to UGCAUGU. Take B7: the binding signal is 0.00861 KA relative to UGCAUGU. Under B8 stands 0.00637 KA relative to UGCAUGU; under B9, 0.00802 KA relative to UGCAUGU. Under B10 stands 0.0149 KA relative to UGCAUGU; under B11, 0.015 KA relative to UGCAUGU.

On to B12, for which the binding signal was 0.911 KA relative to UGCAUGU. With B13, the binding signal was 0.0464 KA relative to UGCAUGU.

Take B14: the binding signal is 0.00891 KA relative to UGCAUGU. Under B15 stands 0.018 KA relative to UGCAUGU; under B16, 0.692 KA relative to UGCAUGU; under B17, 0.00532 KA relative to UGCAUGU.

With B18, the binding signal was 0.0118 KA relative to UGCAUGU.

B19: the binding signal was 0.361 KA relative to UGCAUGU. Take B20: the binding signal was 0.0022 KA relative to UGCAUGU. The same measure for B21: 0.0115 KA relative to UGCAUGU; for B22: 0.00597 KA relative to UGCAUGU; for B23: 0.00857 KA relative to UGCAUGU. The same measure for B24: 0.00518 KA relative to UGCAUGU. As for B25, the binding signal is 0.0178 KA relative to UGCAUGU. The same measure for B26: 0.62 KA relative to UGCAUGU. Regarding B27, the binding signal is 0.0166 KA relative to UGCAUGU.

As for B28, the binding signal was 0.0131 KA relative to UGCAUGU.
